Source: PubChem BioAssay
Tau ThT inhib: qHTS for Inhibitors of Tau Fibril Formation, Thioflavin T Binding; Potency, µM (doses to about 57.4 µM), without a hit: at the top dose activity, negative = inhibition, actives largely listed as inhibitors; recombinant tau K18 P301L, heparin-induced fibrillization, ThT fluorescence; 270,000 tested, 2.1% active; Microtubule-associated protein tau (Homo sapiens), P10636; AID 1460, 2008; further: potency means the concentration at half of the fitted maximal effect; nearly all actives have a fitted effect of over 55% in size
Target sequence (P10636 561-689 P618L limits assumed): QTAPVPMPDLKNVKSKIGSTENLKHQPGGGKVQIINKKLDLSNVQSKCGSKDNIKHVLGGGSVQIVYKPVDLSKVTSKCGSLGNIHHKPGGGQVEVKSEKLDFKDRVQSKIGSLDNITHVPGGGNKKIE
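ThT emission at 510 nm, taken 1 hr after adding 30 uM dye, quantifies aggregates formed when 20 uM heparin acts on human tau K18 P301L for 6 hr at 37 C.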
Tau FP inhib: qHTS for Inhibitors of Tau Fibril Formation, Fluorescence Polarization. 280,000 tested, 0.39% active. Potency, µM (highest dose often 57.7 µM), inactives show at the top dose activity, negative = inhibition, actives largely listed as inhibitors. K18 P301L tau heparin fibrillization, Alexa594 FP, 6 h. Microtubule-associated protein tau (Homo sapiens), P10636; further: potency means the concentration at half of the fitted maximal effect; nearly all actives have a fitted effect of over 55% in size
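Read-out: fluorescence polarization of Alexa 594-labeled tau (0.24 uM), 555 nm excitation, 632 nm emission. Mixtures held 15 uM unlabeled K18 P301L, compound and 20 uM heparin, pH 7 acetate buffer, incubated 6 hr at 37 C.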
Sfp inh: qHTS Assay for Inhibitors of Bacillus subtilis Sfp phosphopantetheinyl transferase (PPTase). 4'-phosphopantetheinyl transferase ffp (Bacillus subtilis), Q9F4F7. Biochemical Sfp PPTase activity, qHTS. Potency, µM, without a hit: largest response in the series, negative = inhibition, hits mostly inhibitors. 310,000 tested, 3.5% active;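 further: the enzyme is Sfp with the accession as filed and its product quenches rhodamine fluorescence; potency means the concentration at half of the fitted maximal effect; 0% = enzyme reaction without inhibitor and -100% = no enzyme wells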
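Fluorescence-quenching assay: 15 nM Sfp-PPTase preincubated 15 min at room temperature with compound, then 5 uM rhodamine-CoA and 12.5 uM BHQ-2-labelled YbbR peptide added. Fluorescence (ex 525/em 598 nm) read at start and after 30 min; difference gives rate.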
Tau fluor counter: Counterscreen qHTS for Inhibitors of Tau Fibril Formation, Fluorescence Polarization. tau K18 P301L (four-repeat tau fragment) Alexa594 fluorescence, heparin fibrillization. Potency, µM (top dose mostly 57.7 µM), inactives show at the highest dose activity change, negative = decrease. 280,000 tested, 0.93% active; further: potency means the concentration at half of the fitted maximal effect; nearly all actives have a fitted effect of over 55% in size
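Human K18 P301L tau (15 uM unlabeled plus 0.24 uM Alexa 594-labeled, final) in 100 mM sodium acetate pH 7 was mixed with compound and 20 uM heparin and incubated 6 hr at 37 C.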
FBPA coupling cs: qHTS Assay for Inhibitors of Fructose-1,6-bisphosphate Aldolase from Giardia Lamblia: Coupling assay counterscreen. coupling enzyme system counterscreen, AmpLite Red fluorescence. 290,000 tested, 0.67% active. AID 2472, 2010. activity change, negative = inhibition, % at 58.2 µM, hits read low; in the data active means activity change below about -30%
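Final compound at 57.5 uM, incubated 10 min at RT with coupling enzyme reagent (glyceraldehyde-3-phosphate), then 20 min with substrate and AmpLite Red detection. Fluorescence read at 525/598 nm; tests interference with the coupling assay, not aldolase inhibition.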
Active calls of the source: *; ! = not active in a repeat; [ ] = remark or other dose. A selection: hits, their analogues and other compounds. The true share with any hit is near 5.2%. Unless noted, the call rests on the fitted dose curve; in most records, active means well fitted curve in the direction sought with a large enough effect; inconclusive means small, poorly fitted or top-dose-only effect, or another doubt; inactive means no such curve, though single readings can be large; an effect the other way counts as inactive or inconclusive. Unless noted, on the % scale 0 is the no-effect control and ±100 the full control effect.

`CC1(C)N(O)C(c2ccc(C(=O)O)cc2)=[N+]([O-])C1(C)C` gave Tau ThT inhib inconclusive, Tau FP inhib -16%, Sfp inh inconclusive, Tau fluor counter -11% and FBPA coupling cs -51*.
For CN(C)c1ccc2c(c1)N=C(c1ccco1)OP2(=S)N1CCOCC1 (stereo not given) the results were Tau ThT inhib inconclusive, Tau FP inhib -6%, Sfp inh 14µM*, Tau fluor counter -16% and FBPA coupling cs -6.
For COc1cc(N2CCOCC2)ccc1/C=C1\C(=O)NC(=O)N(Cc2ccc3c(c2)OCO3)C1=O the results were Tau ThT inhib inconclusive, Tau FP inhib -13%, Sfp inh inconclusive, Tau fluor counter -17% and FBPA coupling cs 3.
For O=C1NC(=O)C(=Cc2ccc(Sc3ccccc3)o2)C(=O)N1 the results were Tau ThT inhib inconclusive, Tau FP inhib 4%, Sfp inh 25µM*, Tau fluor counter 1% and FBPA coupling cs 0.
CN(C)C(CSC(N)=O)CSC(N)=O was read as Sfp inh -28% and FBPA coupling cs -2.
Screening COc1ccc(C(=O)CN2CCOCC2)cc1F returned Tau ThT inhib inconclusive, Tau FP inhib -4%, Sfp inh 9%, Tau fluor counter -15% and FBPA coupling cs 0.
For COc1ccc(CC(=O)Nc2ccc(C#N)c(Cl)c2)cc1S(=O)(=O)N1CCOCC1 the results were Sfp inh 50µM*.
For COC(=O)[C@H]1[C@H](c2ccccc2)C(=O)[C@@]2(O)c3ccccc3O[C@@]12c1ccccc1 the results were Tau ThT inhib -10%[11.5 µM], Tau FP inhib -15%[11.6 µM], Sfp inh 11%, Tau fluor counter -20%[11.6 µM] and FBPA coupling cs 0.
For CCN1CCN(c2ccc([N+](=O)[O-])cc2C=C2C(=O)NC(=O)NC2=O)CC1 the results were Tau ThT inhib inconclusive, Tau FP inhib -12%, Sfp inh 45µM*, Tau fluor counter -4% and FBPA coupling cs -4.
Screening O=C1NC(=O)N(CCc2ccc(F)cc2)C(=O)/C1=C\C=C\c1ccccc1 returned Tau ThT inhib 28µM*, Tau FP inhib inconclusive, Sfp inh -7%, Tau fluor counter -19% and FBPA coupling cs 2.
Screening CN1C(=O)C(=Cc2ccc(Sc3ccccc3)o2)C(=O)N(C)C1=O returned Tau ThT inhib inconclusive, Tau FP inhib -1%, Sfp inh 6%, Tau fluor counter inconclusive and FBPA coupling cs 0.
`CN1CCN(c2ccc(N)cc2Cl)CC1` gave Tau ThT inhib inconclusive, Tau FP inhib 4%, Sfp inh inconclusive, Tau fluor counter -15% and FBPA coupling cs -32*.
COC(=O)[C@]1(C)CC[C@@]2(C)CC[C@@]3(C)C4=CC=C5C(=CC(=O)C(O)=C5C)[C@@]4(C)CC[C@@]3(C)C2C1 (stereo not given in full) was read as Tau ThT inhib 28µM*, Tau FP inhib inconclusive, Sfp inh -85%, Tau fluor counter inconclusive and FBPA coupling cs -3.
For O=C(Cn1cc(C=C2C(=O)NC(=O)NC2=O)c2ccccc21)NCC1CCCO1 (stereo not given) the results were Sfp inh 8% and FBPA coupling cs 0.
`COC1(C)CC(c2ccccc2)c2c(c3ccccc3oc2=O)O1` (stereo not given) gave Sfp inh -5% and FBPA coupling cs -1.
C[C@H]1CC[C@H]2NCCN[C@H]2C1 was read as Tau ThT inhib -5%, Tau FP inhib 1%, Sfp inh 100µM*, Tau fluor counter -7% and FBPA coupling cs 0.
Screening CCOc1ccc(-c2nc3ccc(-c4nc5ccc(N6CCN(C)CC6)cc5[nH]4)cc3[nH]2)cc1 returned Tau ThT inhib 2.8µM*, Tau FP inhib 6%, Sfp inh inconclusive, Tau fluor counter inconclusive and FBPA coupling cs -2.
For Nc1cncc(C(=O)O)c1 the results were Tau ThT inhib 1%, Tau FP inhib 1%, Sfp inh 79µM*!, Tau fluor counter 6% and FBPA coupling cs -31*!.
Screening Oc1ccc2[nH]cc(CCCCN3CC=C(c4ccccc4)CC3)c2c1 returned Tau ThT inhib inconclusive, Tau FP inhib 3%, Sfp inh 4%, Tau fluor counter -28% and FBPA coupling cs -1.
For CC(C)OC(=O)c1c(N)n(Cc2ccco2)c2nc3ccccc3nc12 the results were Tau ThT inhib -13%, Tau FP inhib -8%, Sfp inh 50µM*, Tau fluor counter -15% and FBPA coupling cs 2.
Screening COc1ccc(OC)c([C@H](O)[C@H](C)N)c1 returned Sfp inh 29% and FBPA coupling cs 0.
`Clc1ccccc1C(c1ccccc1)(c1ccccc1)n1cccn1` gave Sfp inh -7% and FBPA coupling cs 3.
For CN(C)c1ccc(/C=C2\C(=O)NC(=O)N(Cc3ccc(F)cc3)C2=O)cc1 the results were Tau FP inhib -13%, Sfp inh -18%, Tau fluor counter -7% and FBPA coupling cs 1.
Cc1cc(C=C2C(=O)NC(=S)NC2=O)c(C)n1C1CCCC1 was read as Tau ThT inhib 16µM*, Tau FP inhib -13%, Sfp inh 40µM*, Tau fluor counter -22% and FBPA coupling cs 3.
`Cc1ccccc1-n1c(O)c(/C=N/Nc2nc3c(c(=O)n(C)c(=O)n3C)n2C)c(=O)[nH]c1=S` gave Tau ThT inhib inconclusive, Tau FP inhib inconclusive, Sfp inh 50µM*, Tau fluor counter -14% and FBPA coupling cs -7.
`Cc1c(C=C2C(=O)N(C)C(=S)N(C)C2=O)c2ccccc2n1CC(=O)NCC1CCCO1` (stereo not given) gave Sfp inh 50µM*.
`O=C1NC(=O)C(=Cc2ccc(N3CCOCC3)cc2)C(=O)N1` gave Tau ThT inhib inconclusive, Tau FP inhib -10%, Sfp inh -8%, Tau fluor counter 0% and FBPA coupling cs 0.
